# Measured values from the supplement of paper PMC12494721.
# Structures can show the parent of a compound that is named as a salt.
# What was measured:
# Settings in all cases: 20 µM; incubation time: 27 h, anaerobic, 37 °C;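 for the amine columns active = adjusted P below 0.05 in both replicates with a change the same way and a mean fold change under 0.8 or over 1.25; inactive = the rest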
# [1] = test system: Clostridium sporogenes DSM 1664; test: growth (OD595) fold change vs plate DMSO controls (fold change (ratio)); higher = more growth
# In short: (§1)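 Growth is expressed as the fold change relative to the median of the DMSO control wells on each plate. Cultures in mGAM were grown anaerobically in 96-well plates for 27 h at 37 °C, shaken, and read at 595 nm. Readings were blank-subtracted, corrected for compound background with 20 µM compound solutions in water, and converted to OD with a calibration factor of 5. Fold changes above 1.5 were set to NA, and each value is the mean of 2 biological replicates.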
# Escherichia coli IAI1 [2] = test: as above
# In short: as §1
# [3] = test system: Klebsiella aerogenes DSM 30053; test: as above
# In short: as §1
# [4] = test system: Ruminococcus gnavus DSM 108212; test: as above
# In short: as §1
# [5] = test system: Klebsiella aerogenes DSM 30053; test: fold change of Histamine concentration vs plate DMSO controls (fold change (ratio)); higher = more amine produced, active = hit call of the paper (significant change in both replicates, either direction)
# In short: (§2)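 Amines were quantified by LC–triple-quadrupole MS in dynamic MRM mode against external calibration curves, with drift correction within each batch. The samples were whole anaerobic mGAM cultures of four gut bacterial strains, grown for 27 h at 37 °C in 80 µL wells and extracted with cold acetonitrile/methanol with 0.1% formic acid, then centrifuged. Values are reported as fold change over DMSO controls on the same plate. The mean of 2 biological replicates is given.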
# [6] = test system: Clostridium sporogenes DSM 1664; test: fold change of Tryptamine concentration vs plate DMSO controls (fold change (ratio)); higher = more amine produced, active = hit call of the paper (significant change in both replicates, either direction)
# In short: as §2
# [7] = test system: Ruminococcus gnavus DSM 108212; test: as above
# In short: as §2
# Escherichia coli IAI1 [8] = test: fold change of Putrescine concentration vs plate DMSO controls (fold change (ratio)); higher = more amine produced, active = hit call of the paper (significant change in both replicates, either direction)
# In short: as §2
# [9] = test system: Klebsiella aerogenes DSM 30053; test: as above
# In short: as §2
# Escherichia coli IAI1 [10] = test: fold change of Cadaverine concentration vs plate DMSO controls (fold change (ratio)); higher = more amine produced, active = hit call of the paper (significant change in both replicates, either direction)
# In short: as §2
# [11] = test system: Klebsiella aerogenes DSM 30053; test: as above
# In short: as §2
# [12] = test system: Ruminococcus gnavus DSM 108212; test: fold change of 2-Phenylethylamine concentration vs plate DMSO controls (fold change (ratio)); higher = more amine produced, active = hit call of the paper (significant change in both replicates, either direction)
# In short: as §2
SMILES,growth [1],growth (Escherichia coli IAI1 [2]),growth [3],growth [4],fold change of Histamine concentration [5],fold change of Tryptamine concentration [6],fold change of Tryptamine concentration [7],fold change of Putrescine concentration (Escherichia coli IAI1 [8]),fold change of Putrescine concentration [9],fold change of Cadaverine concentration (Escherichia coli IAI1 [10]),fold change of Cadaverine concentration [11],fold change of 2-Phenylethylamine concentration [12]
CCN(C(C)=O)c1cccc(-c2ccnc3c(C#N)cnn23)c1 [Zaleplon],1.07,0.995,1.05,1.05,0.987 (inactive),0.972 (inactive),1.02 (inactive),1.03 (inactive),0.992 (inactive),1.02 (inactive),1.01 (inactive),1.04 (inactive)
NCC1(CC(=O)O)CCCCC1 [Gabapentin],1.14,1.15,1.03,1,1.04 (inactive),0.986 (inactive),1.03 (inactive),1.03 (inactive),1 (inactive),1.02 (inactive),0.985 (inactive),1.07 (inactive)
Nc1c([N+](=O)[O-])ccc(Oc2ccccc2)c1Cl,0.859,0.991,0.998,1.03,0.974 (inactive),1.02 (inactive),1.01 (inactive),0.973 (inactive),1.01 (inactive),1.04 (inactive),1.01 (inactive),0.982 (inactive)
CCN[C@@H](C)Cc1cccc(C(F)(F)F)c1 [Dexfenfluramine hydrochloride],1.03,1.05,1.1,0.954,0.833 (inactive),1.28 (inactive),1.07 (inactive),1.02 (inactive),0.95 (inactive),0.869 (inactive),1.06 (inactive),1.16 (inactive)
N#Cc1c(Cl)c(Cl)c(Cl)c(C#N)c1Cl,0.937,1.02,0.925,0.962,1.03 (inactive),0.995 (inactive),0.853 (inactive),1 (inactive),0.995 (inactive),1.08 (inactive),0.991 (inactive),0.804 (inactive)
COc1ccc(-c2ccccc2)cc1NNC(=O)OC(C)C,1.14,0.997,1,1.12,0.998 (inactive),0.997 (inactive),0.968 (inactive),0.991 (inactive),1 (inactive),1.03 (inactive),0.984 (inactive),0.922 (inactive)
S=C(NC1CCCCC1)N1CCC(c2cnc[nH]2)CC1 [Thioperamide maleate],0.957,1.03,1.02,1.03,1.07 (inactive),1.05 (inactive),1.02 (inactive),0.98 (inactive),1.02 (inactive),0.951 (inactive),0.987 (inactive),1.01 (inactive)
CC(C)c1cccc(C(C)C)c1O [Propofol],1.24,1.01,1,1.03,1.05 (inactive),0.931 (inactive),0.964 (inactive),0.865 (inactive),1.01 (inactive),1.34 (active),0.989 (inactive),0.908 (inactive)
CCCC(Cn1cncn1)c1ccc(Cl)cc1Cl (stereo unspecified),0.931,0.973,1.02,0.977,1.02 (inactive),1.01 (inactive),0.984 (inactive),1.02 (inactive),1.02 (inactive),0.965 (inactive),0.997 (inactive),0.953 (inactive)
CC1(C)[C@H](/C=C(\Cl)C(F)(F)F)[C@@H]1C(=O)OC(C#N)c1cccc(Oc2ccccc2)c1 (stereo partly specified),0.953,0.991,0.981,0.999,0.987 (inactive),0.918 (inactive),1.03 (inactive),0.976 (inactive),0.987 (inactive),1.02 (inactive),0.995 (inactive),1.08 (inactive)
C=CC[C@]1(O)CC[C@H]2[C@@H]3CCC4=CCCC[C@@H]4[C@H]3CC[C@@]21C [Allylestrenol],1.01,1.01,1.06,1.09,0.993 (inactive),1.03 (inactive),1.01 (inactive),0.977 (inactive),0.992 (inactive),0.924 (inactive),1.02 (inactive),1.1 (inactive)
N#C/N=C1\SCCN1Cc1ccc(Cl)nc1,1.01,0.969,0.996,1,0.995 (inactive),1 (inactive),1 (inactive),1.04 (inactive),0.994 (inactive),0.991 (inactive),1 (inactive),1.03 (inactive)
O=C(NC(=O)c1c(F)cccc1F)Nc1ccc(OC(F)(F)C(F)OC(F)(F)F)c(Cl)c1 (stereo unspecified),0.972,1.03,1.01,0.995,0.951 (inactive),0.981 (inactive),1.01 (inactive),1.01 (inactive),0.928 (inactive),0.872 (inactive),1.01 (inactive),0.957 (inactive)
C[N+]1([O-])[C@@H]2C[C@@H](OC(=O)[C@H](CO)c3ccccc3)C[C@H]1[C@@H]1O[C@@H]12 (stereo partly specified) [Scopolamin-N-oxide hydrobromide],1.05,1.03,1.01,0.938,0.988 (inactive),1.01 (inactive),1.13 (inactive),1 (inactive),0.931 (inactive),0.991 (inactive),1.01 (inactive),1.13 (inactive)
O=C(O)C(F)(F)C(F)(F)C(F)(F)C(F)(F)C(F)(F)C(F)(F)C(F)(F)C(F)(F)C(F)(F)F [PFDeA (Perfluorodecanoic acid)],1.11,1.04,1.04,1.24,1.02 (inactive),0.916 (inactive),0.999 (inactive),1.02 (inactive),0.996 (inactive),1.01 (inactive),1 (inactive),0.962 (inactive)
CCc1cnc(C2=NC(C)(C(C)C)C(=O)N2)c(C(=O)O)c1 (stereo unspecified),1,1.06,0.985,1.09,1 (inactive),0.954 (inactive),1.01 (inactive),1.03 (inactive),1.02 (inactive),0.991 (inactive),0.993 (inactive),0.984 (inactive)
Clc1ccc(C(OCCN2CCCCC2)c2ccccc2)cc1 (stereo unspecified) [Cloperastine hydrochloride],1.14,1.07,1.06,0.788,0.884 (inactive),1.01 (inactive),0.88 (inactive),1.06 (inactive),0.988 (inactive),0.958 (inactive),1.03 (inactive),1 (inactive)
CC(C)(C)NCC(O)c1ccccc1Cl (stereo unspecified) [Tulobuterol Hydrochloride],0.953,0.972,0.966,1.11,0.972 (inactive),1 (inactive),1.01 (inactive),1.02 (inactive),1.02 (inactive),0.993 (inactive),1.01 (inactive),1.03 (inactive)
CC(C1CC1)C(O)(Cn1cncn1)c1ccc(Cl)cc1 (mixture of isomers),0.851,0.991,0.991,0.941,1.01 (inactive),0.92 (inactive),0.994 (inactive),1.01 (inactive),0.996 (inactive),1 (inactive),0.995 (inactive),0.953 (inactive)
O=C(O)COc1ccc(Cl)cc1Cl,0.956,1.01,1.07,1.22,0.958 (inactive),1.02 (inactive),0.967 (inactive),1 (inactive),1 (inactive),0.996 (inactive),1.01 (inactive),0.929 (inactive)
O=C1c2ccccc2C(=O)N1SC(Cl)(Cl)Cl,1.06,1,0.997,0.937,1 (inactive),0.983 (inactive),0.999 (inactive),1.05 (inactive),1 (inactive),0.969 (inactive),0.988 (inactive),0.999 (inactive)
CC(C)N(CCC(C(N)=O)(c1ccccc1)c1ccccn1)C(C)C (stereo unspecified) [Disopyramide],1.08,1.04,1.01,0.817,0.927 (inactive),0.996 (inactive),1 (inactive),1.06 (inactive),0.996 (inactive),1.01 (inactive),1 (inactive),0.972 (inactive)
O=C(NCNC(=O)NC1C(=O)NC(=O)N1CO)NC1C(=O)NC(=O)N1CO (stereo unspecified) [Imidurea],1.05,1.06,0.987,1.19,1.02 (inactive),0.998 (inactive),1.01 (inactive),1.01 (inactive),1 (inactive),1 (inactive),0.994 (inactive),1 (inactive)
CC1(C(=O)Nc2ccc(O)c(Cl)c2Cl)CCCCC1,0.939,1.02,1,1.22,0.992 (inactive),0.999 (inactive),0.96 (inactive),0.992 (inactive),0.99 (inactive),1.03 (inactive),1 (inactive),0.987 (inactive)
O=S(=O)(c1ccc(O)cc1)c1ccc(O)cc1 [Bisphenol S],1.08,1.02,0.994,1.04,0.949 (inactive),1.04 (inactive),0.941 (inactive),0.883 (inactive),0.939 (inactive),0.961 (inactive),0.998 (inactive),0.946 (inactive)
Cc1ccc(/N=C/N(C)/C=N/c2ccc(C)cc2C)c(C)c1,0.953,1.05,1.03,1.06,1.03 (inactive),0.98 (inactive),0.939 (inactive),0.981 (inactive),1.01 (inactive),1.01 (inactive),0.991 (inactive),0.926 (inactive)
CCCN(CCOc1c(Cl)cc(Cl)cc1Cl)C(=O)n1ccnc1,1.07,0.976,1.01,0.951,1.02 (inactive),1.05 (inactive),1.02 (inactive),1 (inactive),1.01 (inactive),1.02 (inactive),0.998 (inactive),1.04 (inactive)
CCCN(CCC)N=O [NDPA (N-nitrosodipropylamine)],0.977,0.974,0.99,0.958,1.01 (inactive),1.03 (inactive),1.06 (inactive),0.969 (inactive),0.982 (inactive),0.874 (inactive),1.01 (inactive),1.07 (inactive)
